Data: ChEMBL document CHEMBL3988442, “University of Dundee, Small-Polar-MMV Screening Library” (2021)

Target: Shiga toxin 2 (Escherichia coli O157:H7) (UniProt P09385+P09386)
Test: E. coli 0.157:H7 Shiga Toxin SOP - stx2 screening assay
Type: functional
Set-up: scale not given: direction of the effect not stated beside the values
Settings: 30 µM

SMILES | Percent Effect
CN(C)C(CNC(=O)c1cc2c([nH]c1=O)CCCC2=O)c1ccsc1 (stereo not given) | -21.1%
CCc1nc(C(=O)N2CCN(C)CC2C)nn1-c1ccccc1Cl (stereo not given) | 26.3%
CCn1ncc(NC(=O)c2cc(C3CC3)nc3c2c(C)nn3C)c1C | -23%
O=C(Nc1ccc(F)cc1F)Nc1c[nH]c(=O)[nH]c1=O | -4.74%
CC(C)c1noc(CCCC(=O)N2CCN(Cc3ccncc3)CC2)n1 | -20.6%
